Results reported in the supplement of paper PMC11219838.
Values without a mark were called inactive.

Experiments:
Settings in all cases: 60 µM; 5 days; temperature: 20 °C
Meloidogyne hapla J2 = test: proportion of mobile M. hapla J2 relative to DMSO control (fraction of DMSO control); higher = more viable, less nematicidal, active = 0.7 or less
Outline: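 Compound was pinned to 60 µM final (0.6% v/v DMSO) into 96-well wells, each holding about 25 M. hapla J2 in distilled water. Plates were sealed and shaken for 5 days at 20 °C and 200 rpm, then given 2 µL 1 M NaOH per well. Microscopic mobility scores were normalised to the mean of the plate's own DMSO wells, eight per plate, with two biological replicates averaged.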

[1] = system: Caenorhabditis elegans dauer (daf-2(e1370)); test: proportion of mobile C. elegans dauer larvae relative to DMSO control (fraction of DMSO control); higher = more viable, less nematicidal, active = 0.63 or less; extreme values may be limits of the assay
Outline: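 Compound was added by pinning to 60 µM final, giving 0.6% v/v DMSO, in 96-well plates containing about 20 C. elegans dauers per well in liquid NGM. These dauers came from synchronized larvae held on MYOB plates with E. coli OP50 for 48 h at 25 °C. Plates were sealed and shaken at 200 rpm at 20 °C for 5 days. Under a dissection microscope, the proportion of mobile worms was scored relative to DMSO wells, and two biological replicates were averaged.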

Ditylenchus dipsaci = test: proportion of mobile D. dipsaci (mixed stage) relative to DMSO control (fraction of DMSO control); higher = more viable, less nematicidal, active = 0.86 or less; extreme values may be limits of the assay
Outline: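 Mobility values are relative to DMSO controls and are averages of two biological replicates. For each well of a 96-well plate, about 20 D. dipsaci worms, grown on pea plants in Gamborg B-5 agar and funnel-extracted into water, were dispensed in distilled water. Plates received pinned compound at 60 µM final with 0.6% v/v DMSO and were sealed and shaken at 200 rpm for 5 days at 20 °C before 2 µL 1 M NaOH was added and mobile worms were scored by microscope.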

Compound	proportion of mobile M. hapla J2 (Meloidogyne hapla J2)	proportion of mobile C. elegans dauer larvae [1]	proportion of mobile D. dipsaci (Ditylenchus dipsaci)
c1ccc(-c2noc(-c3cccs3)n2)cc1 [tioxazafen]	0.937	0 (active)	1
Cc1ccc(OCc2nc(-c3ccccn3)no2)cc1C	1.01	1	1
Cc1ccc(OCc2nc(-c3ccccc3)no2)c(Br)c1	1.01	1	1
CCOc1ccccc1-c1nc(-c2ccc(NC(=O)c3ccncc3)cc2)no1	0.977	1	1
COc1ccccc1-c1nc(-c2ccc(Br)cc2)no1	1.04	1	1
Clc1ccc(-c2nc(C3CCCCC3)no2)cc1	1.04	1	1
O=C(Nc1ccccc1-c1nc(-c2ccncc2)no1)c1ccc(Cl)cc1	0.909	1	1
c1ccc(-c2noc(CSc3nc4ccccc4[nH]3)n2)cc1	1.05	1	1
CCn1cc(C(=O)CSc2nnc(-c3ccccc3)o2)c2ccccc21	0.987	1	1
COc1ccc(-c2nnc(SCC(=O)Nc3ccc(Cl)cc3Cl)o2)cc1	0.976	1	1
CCOc1ccccc1-c1nc(-c2ccc(NC(=O)CCc3ccc(OC)cc3)cc2)no1	0.918	1	1
Cc1cc(Br)ccc1OCc1nc(-c2ccccn2)no1	0.973	1	1
CCOc1ccc(-c2noc(-c3ccncc3)n2)cc1OC	1	1	1
Fc1ccc(-c2noc(-c3ccc(F)cc3)n2)cc1	1.01	1	1
COc1ccc(-c2noc(COc3ccc(Cl)c(C)c3)n2)cc1	1.02	1	1
O=C(NCc1cccnc1)c1ccccc1-c1nc(-c2ccccc2Cl)no1	0.771	1	1
Cc1ccc(SCc2nc(-c3cccc(C)c3)no2)cc1	1.01	1	1
Cc1ccc(CSc2nnc(-c3ccco3)o2)cc1	0.628 (active)	0.167 (active)	1
CCc1ccc(C(=O)Nc2ccccc2-c2nc(-c3cccnc3)no2)cc1	1.03	1	1
CC(C)(C)C(=O)Nc1ccccc1-c1nc(-c2ccncc2)no1	1	1	1
Fc1ccc(-c2noc(-c3ccc(Cl)cc3)n2)cc1	1.03	1	1
Cc1cccc(OCc2nc(-c3ccc(Br)cc3)no2)c1	1.04	1	1
